From PubChem BioAssay AID2279 (Southern Research Specialized Biocontainment Screening …, 2010)
Results with a measured potency or affinity are listed apart. Activity calls are given as the source filed them. No rule for the calls is given here.

Assay: HIV-1 Env-mediated cell fusion inhibitors, dose response, CCR5-tropic Env (AID 2279)
Settings: CCR5-tropic HIV-1 Env, reporter read-out; series mostly up to 50 µM

| Compound | outcome |
| --- | --- |
| O=c1oc2ccccc2c(O)c1C(c1ccc([N+](=O)[O-])cc1)c1c(O)c2ccccc2oc1=O | inactive |
| O=C1NC(=S)N(c2ccc(F)cc2)C(=O)/C1=C/c1ccco1 | inactive |
| O=C1NC(=S)N(c2ccc(F)cc2)C(=O)/C1=C\c1ccoc1 | inactive |
| NC(=O)Cn1cc(C=C2C(=O)NC(=O)NC2=O)c2ccccc21 | inactive |
| Cc1ccc(N2C(=O)/C(=C/c3ccc(CN(CCC#N)S(C)(=O)=O)o3)C(=O)NC2=S)cc1C | inactive |
| O=C(O)c1cccc2c1NC(c1cccc([N+](=O)[O-])c1)C1CC(Sc3ccccc3[N+](=O)[O-])C(Cl)C21 (stereo not drawn) | inactive |
| COc1ccc(OC)c(N2C(=O)/C(=C/c3ccco3)C(=O)NC2=S)c1 | inactive |
| COc1ccc(N2C(=O)/C(=C/c3ccco3)C(=O)NC2=S)cc1 | inactive |
